Measured values taken from PubChem BioAssay AID2546 (National Center for Advancing Translational Sciences (NCATS), 2010).
About 11,000 (3.5%) of roughly 310,000 compounds were called active. Inconclusive results (about 8%) are left out. Calls come from the whole dose curve; as a rule, active = well fitted inhibition curve with a large enough effect; inconclusive = small, poorly fitted or top-dose-only effect, or effect the other way; inactive = flat fitted curve, though single readings scatter. Shown is part of a subset that was picked to be rich in actives.

Test: VP16 counterscreen qHTS for inhibitors of ROR gamma transcriptional activity;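 note: Gal4-VP16 expression switched on by copper sulfate through the metallothionein promoter; nearly all actives have a fitted effect of over 50% in size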
Details: Drosophila S2 Gal4-VP16 UAS-luciferase, luminescence, 20 h; series mostly up to 53.6 µM; activity, negative = inhibition: at the top concentration
Description: NIH Molecular Libraries Probe Production Network [MLPCN]
NIH Chemical Genomics Center [NCGC]
Assay Provider: Dan Littman, New York University
The retinoic acid-related orphan receptor (ROR) gamma is a transcription factor that has a central role in the differentiation of Th17 cells, a subset of T helper cells that secrete the inflammatory cytokines IL-17, IL-17F, and IL-22. Th17 cells have been implicated in graft versus host disease, autoimmune disease and asthma. ROR gamma is induced in naive T helper cells in the presence of TGF-beta combined with IL-6, IL-21, or IL-23, and thereafter directs the expression of the Th17 lineage cytokines. To identify nonspecific inhibitors, a Drosophila Schneider cell line was stably transfected with two vectors: a gene expressing a fusion of the Gal4 DNA binding domain and VP16 transactivation domain under the control of the metallothionine promoter and a Photinus luciferase reporter regulated by the Gal4 binding site enhancer, UAS. […] Small molecule inhibitors that inhibit components common to the RORgt and VP16 assays, such as the Gal4 DNA binding domain or the UAS luciferase reporter, will be active in both assays and thus scored as nonspecific.
For screening, 600 cells in 4 uL/well were dispensed into white solid 1536-well plates (Grenier) using a solenoid-based dispenser. Following transfer of 23 nL compound or DMSO vehicle by a pin tool, the plates were incubated 1 hr at ambient temperature, and 1 uL/well copper sulfate (700 uM final concentration) was added. The plates were centrifuged 15 s at 1000 RPM and incubated 20 hr at ambient temperature. After addition of 1.5 uL Photinus luciferase detection reagent, the plates were incubated 10 min at ambient temperature and then read by a ViewLux (Perkin Elmer) to detect luminescence.
% is set by controls: 0 for no effect and ±100 for the full control effect; potency is the fitted concentration of half-maximal effect.

Compound	activity, negative = inhibition	Potency
Cc1ccsc1C(=O)OCC(=O)c1cc(C)n(CC2CCCO2)c1C (stereo not drawn)		7.08 µM (active)
O=c1c2ccccc2nc2n1C(CSc1ccc(F)cc1)CN2 (stereo not drawn)	-0.667% (inactive)	
COc1cccc(NC(=O)[C@H](Cc2c[nH]c3ccccc23)NC(=O)[C@@H]2Cc3ccccc3CN2)c1	-1.61% (inactive)	
Cc1cc(C)cc(NS(=O)(=O)Cc2ccccc2)c1	5.47% (inactive)	
COc1cccc(NC(=O)c2ccc(S(=O)(=O)N(C)C)cc2)c1	24.2% (inactive)	
Cc1ccccc1C(=O)NC(=S)Nc1ccc(N2CCN(C(=O)c3ccccc3)CC2)cc1		5.62 µM (active)
O=C(Nc1ccc2c(c1)OCCO2)c1ccc(Cl)c(S(=O)(=O)N2CCCCC2)c1	0.74% (inactive)	
c1ccc2c(Nc3ccncc3)nc(-c3ccoc3)nc2c1	-20.6% (inactive)	
CCOc1cc(/C=C/c2nc3ccccc3c(=O)[nH]2)cc(Br)c1OC	-2.15% (inactive)	
CCOC(=O)C1CCCN(S(=O)(=O)c2ccc(-n3cnnn3)c(C)c2)C1 (stereo not drawn)	13.5% (inactive)	
S=C(NCCc1ccccc1)N1CCCCC1	-1.99% (inactive)	
CS(=O)(=O)c1sc(C(=O)NC(=S)Nc2ccc(OC(F)(F)F)cc2)c2c1C=CCC2		11.2 µM (active)
Cc1ccc(OCC(=O)Nn2cnc3ccccc32)cc1	-19% (inactive)	
CSc1nnc(C2CCCN(CC(=O)Nc3ccccc3N3CCOCC3)C2)n1C(C)C (stereo not drawn)	-3.38% (inactive)	
COc1cc2ccccc2cc1C(=O)N(CCN(C)C)c1nc2c(F)cccc2s1	-13.9% (inactive)	
Cc1c(C(=O)NCC(c2ccco2)N2CCCC2)oc2ccc(Cl)cc12 (stereo not drawn)	-2.12% (inactive)	
CSc1ccc(CNCCN2CCOCC2)cc1	1.08% (inactive)	
C/C(=N\NC(=S)NC1CCCCC1)c1ccc(C)o1		3.55 µM (active)
O=C(c1cn(-c2ccccc2)nc1-c1cc2ccccc2oc1=O)N1CCOCC1	7.29% [at 10 µM] (inactive)	
CCOC(=O)c1cc2c(nc1NC(=S)Nc1ccccc1)CC(C)(CC)OC2 (stereo not drawn)		7.94 µM (active)
Cc1nc(=O)c(-c2ccccc2)c(C)n1-c1ccc(Br)cc1	-1.26% (inactive)	
O=C(/C=C/c1ccc([N+](=O)[O-])o1)NNC(=O)c1ccc(F)cc1		4.47 µM (active)
O=C(N/C(=C\c1ccc([N+](=O)[O-])cc1)C(=O)N1CCOCC1)c1cccc(Br)c1	-11.1% (inactive)	
CCOC(=O)[C@@H]1[C@H]2COc3cc(OC)ccc3[C@H]2N2C(=O)N(c3ccc(F)cc3)C(=O)[C@]12C	11.4% (inactive)	
Cn1c(N2CCOCC2)c(C=O)c2ccccc21	8.57% (inactive)	
Cc1[nH]n(-c2ccccc2)c(=O)c1N=Nc1ccccc1C(=O)N1CCCCC1	3.52% (inactive)	
O=C(NCCc1c[nH]c2ccccc12)c1cccc(Br)c1	2.54% (inactive)	

Compound	activity, negative = inhibition	Potency
O=C(NCC(=O)N1CCN(c2ccccc2O)CC1)c1ccc2ccccc2c1	1.8% (inactive)	
Cc1cc(NC(=O)c2ccccc2C)no1	-5.27% (inactive)	
CN(C)CCn1c(=S)[nH]c2ccc(Cl)cc2c1=O	-3.83% (inactive)	
CCOc1ccc(-n2c(SCC(=O)OC)nc3sc4c(c3c2=O)CCN(C)C4)cc1	-2.56% (inactive)	
COc1cccc(CN(C)C(=O)CC23CC4CC(CC(C4)C2)C3)c1OC	-3.75% (inactive)	
COc1ccc(CN2CN(C3CCCC3)CSC2=S)cc1		11.2 µM (active)
O=C(CNC(=O)c1ccc(Br)o1)NCC1CCCO1 (stereo not drawn)	1.42% (inactive)	
COc1cc(C(=O)OCC(=O)NC(C)CCc2ccccc2)cc(OC)c1OC (stereo not drawn)	3.99% (inactive)	
CCCCNC(=O)c1ccc(-n2c(=S)[nH]c3ccccc3c2=O)cc1	14.8% (inactive)	
C=CCOc1c(Br)cc(/C=N\n2nnnc2N)cc1OC	8.19% (inactive)	
CCCCn1c(=S)[nH]c2ccccc2c1=O		5.01 µM (active)
COc1cccc(/C=C2\Sc3ccc(C(=O)NCC4CCCO4)cc3N(C)C2=O)c1 (stereo not drawn)	6.5% (inactive)	
CC(=O)c1c(C)oc2ccc(NS(=O)(=O)c3ccccc3)cc12	-22.8% (inactive)	
COc1ccccc1CN1CCN(C(c2ccccc2)c2ccccc2)CC1	-11.1% (inactive)	
Cc1c(Cl)c([N+](=O)[O-])nn1Cc1ccc(C(=O)N/N=C\c2cc(Cl)ccc2O)o1		11.2 µM (active)
CCn1cc(CN2CCN(CC(C)(C)C)C(CCO)C2)c2ccccc21 (stereo not drawn)	0.311% (inactive)	
Cc1nn2c(NCCN(C)C)c3c(nc2c1-c1ccccc1)CCC3		0.794 µM (active)
O=C(Nc1ccc(NC(=O)c2cccs2)cc1)c1ccc2ccccc2c1	4.21% (inactive)	
COc1cccc(-n2c(=S)[nH]c3c(oc4ccccc43)c2=O)c1		11.2 µM (active)
CC1(C)Cc2cccc(OCC(=O)NCc3ccccc3)c2O1	-10.3% (inactive)	
COc1ccccc1C(=O)N(C1=NC(C)CS1)c1ccc(Cl)cc1 (stereo not drawn)	-11.6% (inactive)	
COCCN(CCOC)C(=S)Nc1ccccc1Cl	-1.05% (inactive)	
O=c1c2ccccc2nc2n1C(CSCc1cccc(C(F)(F)F)c1)CS2 (stereo not drawn)		7.94 µM (active)
CCCn1nnnc1NCc1ccc(OC)cc1	4.22% (inactive)	
C=CCOc1ccc(/C=C2/C(=O)ON=C2C)cc1OCC	-4.21% (inactive)	
O=C(N/N=C/c1ccc(O)cc1)/C(=C/c1ccc([N+](=O)[O-])cc1)NC(=O)c1ccccc1	6.42% (inactive)	
